# Laboratory results taken from PubChem BioAssay (NCATS).
# Values joined by “and” are separate entries in the source; they are usually repeats but may differ in a detail not shown here. Equal values may be shown once. Values without a mark were called inactive. Results filed as inconclusive are left out. Where a call stands in place of a potency, no number is given. Active and inactive are the calls of the source. Calls follow the shape of the dose curve; as a rule, active = well fitted curve in the direction sought with a large enough effect; inconclusive = small, poorly fitted or top-dose-only effect, or another doubt; inactive = no such curve, though single readings can be large; an effect the other way counts as inactive or inconclusive.
# Tests used:
# [1] = Cellular Toxicity (caspase-3) HUV-EC-C (AID 656)
# Procedure, shortened: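 Concentration-dependent caspase 3/7 induction was assessed in HUV-EC-C cells exposed for 16 hours. Data scaled between DMSO and tamoxifen (100 uM) controls.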
# [2] = Cellular Toxicity (caspase-3) SHSY5Y (AID 657); also: potency is read from the fitted curve at half-maximal effect
# Procedure, shortened: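 Readout: caspase-cleaved peptide-aminoluciferin substrate driving luciferase light in SH-SY5Y neuroblastoma cells after 16 h treatment. Response normalized to DMSO and 10 uM staurosporine controls.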
# [3] = Cellular Toxicity (caspase-3) BJ (AID 658); conditions: Potency: caspase-3 activation; also: potency is read from the fitted curve at half-maximal effect
# Procedure, shortened: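 Luminescent aminoluciferin-substrate cleavage reports caspase 3/7 activity in normal human BJ fibroblasts after 16 hr compound exposure at 37 °C. Normalized to DMSO (basal) and 10 uM staurosporine (100%); AC50 from Hill fit of concentration-response.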
# [4] = Cellular Toxicity (caspase-3) MRC-5 (AID 659); conditions: Potency: caspase-3 activation; also: potency is read from the fitted curve at half-maximal effect
# Procedure, shortened: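 Luminescence from caspase-cleaved aminoluciferin substrate (Caspase-Glo 3/7, 1 hr RT) reports caspase 3/7 activity in MRC-5 lung fibroblasts after 16 hr compound exposure. Normalized to DMSO basal and 10 uM staurosporine as 100%; AC50 from Hill fits.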
# [5] = Cellular Toxicity (caspase-3) Mesangial (AID 660); conditions: Potency: caspase-3 activation;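 also: combined caspase 3 and 7 activity read by Caspase-Glo luminescence; cells exposed to compound for 16 h before the caspase read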; also: potency is read from the fitted curve at half-maximal effect
# Procedure, shortened: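 Human renal glomerular mesangial cells, 1000/well, 5 h at 37 C before 16 h compound treatment. Caspase-Glo 3/7 luminescence after 20 min; normalized to DMSO and 100 uM tamoxifen, AC50 from Hill fit.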
# [6] = Cellular Toxicity (caspase-3) SK-N-SH (AID 661); also: potency is read from the fitted curve at half-maximal effect
# Procedure, shortened: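 Human SK-N-SH neuroblastoma cells, 1500/well, were exposed to compounds for 16 hours at 37 °C. Caspase-Glo 3/7 luminescence was normalized to DMSO (basal) and 10 uM staurosporine (100%), and AC50 came from a Hill fit.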
# [7] = Cellular Toxicity (caspase-3) H-4-II-E (AID 663); conditions: H-4-II-E rat hepatoma, scaled: DMSO 0%, 100 µM tamoxifen 100%; at 92.2 µM (top of the series);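 also: cells exposed to compound for 16 hr before readout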
# Procedure, shortened: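 Luminescence from caspase-cleaved aminoluciferin substrate, read 20 min after reagent addition, reports caspase 3/7 activation in rat H-4-II-E cells after 16 hr compound exposure. Normalized to DMSO (basal) and 100 uM tamoxifen (100%); AC50 from Hill fits.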
# [8] = Cellular Toxicity (caspase-3) Hek293 (AID 664); conditions: HEK293 caspase-3 activation, DMSO = 0%, 100 µM tamoxifen = 100%; at 92.2 µM (top of the series);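 also: cells exposed to compound for 16 h at 37 °C before readout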
# Procedure, shortened: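 HEK293 cells in complete medium treated 16 h at 37 °C, then Caspase-Glo 3/7 luminescence read after 20 min at room temperature. Normalized to DMSO and 100 uM tamoxifen; AC50 from Hill fit of concentration-response.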
# [9] = Cellular Toxicity (caspase-3) N2a (AID 665);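 also: compound exposure lasted 16 h at 37 °C before readout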
# Procedure, shortened: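 Mouse N2a neuroblastoma cells, 1500 per well, treated 16 h at 37 °C in complete medium; caspase-3/7 activity by Caspase-Glo luminescence after 1 h. Normalized to DMSO and 10 uM staurosporine; AC50 from Hill fits.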
# [10] = Cellular Toxicity (caspase-3) NIH 3T3 (AID 666); also: potency is read from the fitted curve at half-maximal effect
# Procedure, shortened: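 Mouse NIH 3T3 fibroblasts (1000/well) treated 16 h at 37 C; caspase-3/7 activity measured by Caspase-Glo 3/7 luminescence after 20 min. Normalized to DMSO and 100 uM tamoxifen; AC50 from Hill fits.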
SMILES,outcome [1],Potency [2],Potency [3],Potency [4],Potency [5],Potency [6],caspase-3 activation [7],caspase-3 activation [8],outcome [9],Potency [10]
N=C(N)c1ccc(OCCCCCOc2ccc(C(=N)N)cc2)cc1,inactive,inactive,inactive,inactive,inactive,inactive,1.46%,3%,inactive,inactive
Cc1noc(NS(=O)(=O)c2ccc(N)cc2)c1C,inactive,inactive,inactive,inactive,inactive,inactive,0.00688%,-1.11%,inactive,inactive
CC[C@H](C)C(=O)O[C@H]1C[C@@H](C)C=C2C=C[C@H](C)[C@H](CC[C@@H]3C[C@@H](O)CC(=O)O3)[C@H]21,inactive,inactive,inactive,inactive,inactive,inactive,1.47%,-1.73%,inactive,inactive
CC(=O)Oc1ccccc1C(=O)Nc1ncc([N+](=O)[O-])s1,inactive,inactive,inactive,inactive,inactive,inactive,-3.94%,-8.75%,inactive,–
Cc1ccnc2c1NC(=O)c1cccnc1N2C1CC1,inactive,inactive,inactive,inactive,inactive,inactive,0.892%,-0.521%,inactive,inactive
NC(N)=NC(N)=NCCc1ccccc1,inactive,inactive,inactive,inactive,inactive,inactive,0.291%,-0.745%,inactive,inactive
CC(=O)[C@H]1CC[C@H]2[C@@H]3CCC4=CC(=O)CC[C@]4(C)[C@H]3CC[C@]12C,inactive,inactive,inactive,inactive,inactive,inactive,12.7% and 23%,154% (active),inactive,inactive
COc1ccc2cc3[n+](cc2c1OC)CCc1cc2c(cc1-3)OCO2,inactive,inactive,inactive,inactive,inactive,inactive,0.864%,4.12%,inactive,inactive
CC1=NN(c2ccccc2)C(=O)C1,inactive,inactive,inactive,inactive,inactive,inactive,-1.22%,1.55%,inactive,inactive
CN(C)c1ccc(C(=C2C=CC(=[N+](C)C)C=C2)c2ccc(N(C)C)cc2)cc1,–,3.16 µM (active),15.8 µM (active),6.31 µM (active),31.6 µM (active),10 µM (active),85.6% (active),–,–,31.6 µM (active)
O=C(N[C@H](CO)[C@H](O)c1ccc([N+](=O)[O-])cc1)C(Cl)Cl,inactive,inactive,inactive,inactive,inactive,inactive,0.675%,1.63%,inactive,inactive
Cc1nnc(NS(=O)(=O)c2ccc(N)cc2)s1,inactive,inactive,inactive,inactive,inactive,inactive,-0.129%,-0.508%,inactive,inactive
CCc1cc(C(N)=S)ccn1,inactive,inactive,inactive,inactive,inactive,inactive,-1.43%,-3.96%,inactive,inactive
Cc1cc(NS(=O)(=O)c2ccc(N)cc2)no1,inactive,inactive,inactive,inactive,inactive,inactive,0.0786%,1.7%,inactive,inactive
C[C@]12C=CC(=O)C=C1CC[C@@H]1[C@@H]2C(=O)C[C@@]2(C)[C@H]1CC[C@]2(O)C(=O)CO,inactive,inactive,inactive,inactive,inactive,inactive,0.264%,-0.65%,inactive,inactive
Cc1ncc([N+](=O)[O-])n1CCO,inactive,inactive,inactive,inactive,inactive,inactive,0.0502%,-0.402%,inactive,inactive
O=C(O)c1cc(=O)[nH]c(=O)[nH]1,inactive,inactive,inactive,inactive,inactive,inactive,0.389%,-0.467%,inactive,inactive
NNC(=O)c1ccncc1,inactive,inactive,inactive,inactive,inactive,inactive,0.877%,0.113%,inactive,inactive
